# ChEMBL document CHEMBL1157539, “Thousands of chemical starting points for antimalarial lead identification” (Nature, 2010)
# What was measured:
# Format in all cases: functional
# Plasmodium falciparum [1] = test: GSK_TCMDC: Inhibition of Plasmodium falciparum 3D7 in whole red blood cells, using parasite LDH activity as an index of growth. Test compounds present at 2uM
# Plasmodium falciparum [2] = test: GSK_TCMDC: Inhibition of Plasmodium falciparum Dd2 in whole red blood cells, using parasite LDH activity as an index of growth. Test compounds present at 2uM
# HepG2 = test: GSK_TCMDC: Percent inhibition of human HepG2 cell line. Test compounds present at 10uM.
Structure (SMILES),Inhibition (Plasmodium falciparum [1]) [%],Inhibition (Plasmodium falciparum [2]) [%],Inhibition (HepG2) [%]
Cl.O=C(Nc1ccncc1)Nc1ccc2c(c1)CCN(C1CCC1)CC2,87,4,0
C=Cc1c(C2CCN(CCCCNC(=O)c3ccc(-c4ccc(C#N)cc4)cc3)CC2)ccc2c1CCCC2,94,75,75
Cc1cc(N(C)C)nc(Nc2ccc(NC(=O)CCc3ccccc3)cc2)n1,100,84,20
Cc1ccccc1C1CCN(C2CCC(NC(=O)/C=C/c3cccc(Cl)c3F)CC2)CC1 (configuration not stated),100,37,87
CCN(CC)CCN1C(=O)c2oc3ccc(Cl)cc3c(=O)c2C1c1ccc(SC)cc1 (configuration not stated),98,6,0
CC(C)NCc1ccc(-c2cccc(-c3nc4ccccc4[nH]3)c2)cc1.O=C(O)C(F)(F)F,100,34,21
O=C(CSc1nc2ccc([N+](=O)[O-])cc2s1)Nc1ccccc1-c1ccccc1,80,49,0
COc1ccc(C=NNc2cc(C)nc3ccc(OC)cc23)c(OC)c1,100,95,23
O=S(=O)(Nc1ccc(CCN2CCC(N3CCCCC3)CC2)cc1)c1cccc(C(F)(F)F)c1,100,15,20
Cc1[nH]c(C)c(-c2ccc(-c3cccc(Cl)c3)nc2)c(=O)c1Br,96,96,10
CO/C(=C\C=C\c1cc2cc(Cl)c(Cl)cc2[nH]1)C(=O)NCCCN1CCN(c2cccc(OC)c2)CC1,100,93,61
NC1CCN(Cc2cccc(-c3ccc(-c4nc5ccccc5[nH]4)cc3)c2)C1.O=C(O)C(F)(F)F (configuration not stated),100,58,24
COc1ccc2nc3cc(Cl)ccc3c(NCCCCN)c2c1.Cl,100,62,52
C=CCN1CCC(N(Cc2cccc(Oc3ccccc3)c2)C(=O)C(c2ccccc2)c2ccccc2)CC1,87,79,7
COC(=O)c1cccc(CNCc2ccc(-c3cccc(-c4nc5cccc(C)c5[nH]4)c3)cc2)c1.O=C(O)C(F)(F)F,100,84,0
Cc1c(CNCCCNc2nc3ccccc3[nH]2)[nH]c2cc(Cl)cc(Cl)c12,100,0,59
COc1cccc(C(=O)Nc2ccc(Nc3nc(C)cc(N(C)C)n3)cc2)c1OC,90,9,0
O=C(Nc1ccc(Cl)c(Cl)c1)C1CCC(=O)N1[C@@H](Cc1ccccc1)C(=O)NCCc1ccc(Cl)cc1 (some centres not stated),95,0,3
CN/C(=N\O)NCCN(C)C.Cl,88,0,0
COc1cc2c(cc1OC)CC(NCc1ccc(-c3ccc4nc[nH]c4c3)cc1)C2.O=C(O)C(F)(F)F,97,92,40
COc1ccc(-c2ccc([N+](=O)[O-])cc2C(=O)NCC(C)Oc2ccc(C(F)(F)F)cc2)cc1 (configuration not stated),100,81,6
Br.CC1(C)NC(N)=NC(=N)N1OCCCNC(=O)c1ccc([N+](=O)[O-])cc1,92,97,57

Structure (SMILES),Inhibition (Plasmodium falciparum [1]) [%],Inhibition (Plasmodium falciparum [2]) [%],Inhibition (HepG2) [%]
Fc1cccc(Cl)c1-c1nc(NCCC(c2ccccc2)c2ccccc2)no1,99,87,4
CC1CN(Cc2ccc(-c3ccc(-c4nc5cc(F)ccc5[nH]4)s3)cc2)CC(C)O1.O=C(O)C(F)(F)F (configuration not stated),88,89,35
Nc1ncc(-c2ccc(Cl)c(Cl)c2)c(N)n1,94,0,65
Oc1cc2c(cc1CN1CCN(Cc3ccc(Cl)s3)CC1)CCC2,98,76,7
CCCCCCCN1CCC(CC(=O)Nc2ccnc3ccc(OC)cc23)CC1,97,52,15
O=C(/C=C/c1ccc(Cl)c(Cl)c1)N1CCC(NCc2ccc3[nH]ccc3c2)CC1,97,1,44
Nc1cccc(CNCc2ccc(-c3ccc(-c4nc5cc(C(F)(F)F)ccc5[nH]4)s3)cc2)c1.O=C(O)C(F)(F)F,100,98,28
N=C(N)CCN(Cc1ccc(Cl)cc1)c1ccc(Cl)cc1,96,92,22
CCCCN(CCCC)CCNC(=O)c1cccc(NC(=O)N2CCc3cc(SC)c(C(F)(F)F)cc32)c1,96,32,15
CCOC(=O)c1ccc(N=C2SC(=Cc3cc(Br)ccc3O)C(=O)N2C)cc1,99,96,0
COc1ccc2ncc(F)c(CCN3CC[C@@H](CNCc4cc(C)c5c(c4)OCCO5)C3)c2n1.Cl,98,44,22
CN(CC(=O)Nc1cc(C(F)(F)F)ccc1-n1cncn1)Cc1ccc2ccccc2c1,98,99,18
C=CCn1c(SCC(=O)Nc2cc(C)ccc2OC)nc2sc(C)cc2c1=O,100,86,6
CN1CCC(N2CCN(Cc3ccc(-c4cccc(-c5nc6cc(F)ccc6[nH]5)c4)cc3)CC2)CC1.O=C(O)C(F)(F)F,100,99,67
COc1ccc2nccc([C@@H](O)CN3CCC(NC(=O)COc4nc(SCc5ccc(F)cc5)nc5c4CCC5)CC3)c2c1,96,78,29
CCN(CC)CCN(Cc1ccc(-c2ccc(C(F)(F)F)cc2)cc1)C(=O)Cn1c(CCc2ccc(F)c(F)c2)nc(=O)c2ccccc21.O=C(O)C(O)C(O)C(=O)O,99,62,31
N=c1ccn(CC(=NO)c2ccc(Cl)c(Cl)c2)cc1,87,81,23
Cn1nc(C(F)(F)F)c(-c2ccc(Br)cc2)c1NC(=O)Cc1ccccc1F,100,100,6
CS(=O)(=O)c1ccc(CCNCc2ccc(-c3ccc(CN(C(=O)c4ccco4)C4CCN(Cc5ccccc5)CC4)cc3)nc2)cc1.O=C(O)C(F)(F)F,85,38,13
CCN(CCCN1CCCCC1)c1cc(C)nc(Nc2ccc(C)cc2Cl)n1.O=C(O)C(F)(F)F,93,25,44
COc1cc(Nc2nccc(N3CCC(NS(=O)(=O)c4ccc(NC(C)=O)cc4)CC3)n2)cc(OC)c1OC,91,42,0
O=C(Nc1ccc(OC2CCN(Cc3ccc(F)cc3)C2)cc1)c1ccco1.O=C(O)C(F)(F)F (configuration not stated),88,69,0

Structure (SMILES),Inhibition (Plasmodium falciparum [1]) [%],Inhibition (Plasmodium falciparum [2]) [%],Inhibition (HepG2) [%]
COc1cc(C(F)(F)F)cc2[nH]c(CNCCCNc3nc4ccccc4[nH]3)cc12,100,2,59
CCc1cc(Br)c2c(c1)C(NCCCNc1cc(=O)c3ccccc3[nH]1)CCN2 (configuration not stated),94,20,13
CC(=O)c1ccc(N2C(=O)C3C(Cc4ccc(OC(C)(C)C)cc4)NC4(C(=O)N(Cc5ccc(C(C)(C)C)cc5)c5ccccc54)C3C2=O)cc1 (configuration not stated),86,81,13
Cc1c2ccncc2c(C)c2c1[nH]c1cc(Cc3ccccc3)c(O)cc12,100,99,99
Fc1ccc2c(NN=CC=Cc3ccccc3)ccnc2c1,100,98,0
COc1ccc2nccc([C@@H](O)CN3CCC(NC(=O)C(=O)c4c[nH]c5c(C)cccc45)CC3)c2c1,100,94,17
COc1cccc(C(O)CNc2ccnc(Nc3cccc(-c4csc(C)n4)c3)n2)c1 (configuration not stated),99,73,38
COc1ccc(-n2nc(C)c3c2NC(=O)CC3c2ccccc2OCc2ccccc2F)cc1 (configuration not stated),93,70,38
Cc1ccc(C)c(NC(=O)Nc2ccc(Nc3nc(C)cc(N4CCOCC4)n3)cc2)c1,98,48,88
CC(C)C[C@H](NC(=O)[C@H](Cc1ccccc1)N(C[C@H](Cc1ccccc1)NC(=O)OC(C)(C)C)C(=O)C(F)(F)F)C(=O)NC1CCN(Cc2ccccc2)CC1,92,82,13
COc1c(C2=CCN(CCCCNC(=O)c3ccc(-c4ccc(C#N)cc4)cc3)CC2)ccc2c1CCCC2,94,82,44
C(=Cc1ccccc1)C=NN=c1cc[nH]c2ccccc12,100,100,24
O=C(c1cc(OC(F)(F)F)ccc1O)N1CCN(c2ccccc2)CC1,88,1,0
CCC1(C)CC(CCNCc2ccccc2O)(c2ccccc2OC)CCO1.Cl (configuration not stated),94,93,10
O=C(NCCc1ccc(Cl)c(Cl)c1)[C@@H]1CCCN1C(=O)c1ccc(O)c(-c2ccc(Cl)c(Cl)c2)c1,99,99,0
O=C(/C=C/c1cccc(C(F)(F)F)c1)NCCCCCN1CCN(C(=O)Nc2ccc(Cl)c(Cl)c2)CC1.O=C(O)C(F)(F)F,89,0,29
CCc1ccc2c(c1O)CCN(C)C2Cc1ccccc1Cl.Cl (configuration not stated),99,99,13
CCOc1cc(C(=O)NC2CCN(Cc3ccccc3)CC2)ccc1-c1nc2cc(Cl)c(Cl)cc2[nH]1,100,99,24
O=C(Nc1ccsc1)Nc1cccc(-c2cccc(-c3nc4cc(F)ccc4[nH]3)c2)c1,100,41,46
CC(C)N1CCN(CCCNc2c3ccccc3nc3ccccc23)CC1.Cl,100,1,29
